In the library only some 1.5% were active in any assay of this set; here they are far more common.
PrPC TRFRET = inhibitors of human cell surface prion protein PrPC | TR-FRET read-out | inhibition, % at 13.8 µM | hit rate 0.43% among 370,000 | AID 720596; in the data active = inhibition above about 24%; also: 0% = median of the test wells and 100% = reference compound wells
SSB-PriA inh = blocks PriA binding to SSB C-terminal tail | hit rate 0.6% among 430,000 | AlphaScreen SSBct-PriA binding, biotinylated peptide | inhibition, % at 33 µM | AID 1272365; in the data active = inhibition mostly above about 37%, no sharp cut-off; inactive = mostly below about 20%;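 also: plate controls were negative control peptide for no effect and reference peptide for full effect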
TcdB GH inh = blocks C. difficile toxin B glycohydrolase activity | P18177 | TcdB glycohydrolase enzymatic assay, plate reader | inhibition, % at 9.99 µM | hit rate 0.24% among 350,000 | AID 652162; in the data active = inhibition above about 10%
VHR inh abs = inhibitors of human VHR1 phosphatase (DUSP3); hit rate 0.52% among 290,000; inhibition, % at 13.3 µM; recombinant VHR phosphatase, pNPP absorbance; in the data active = inhibition above about 50%
CCHF vOTU inh = CCHFV vOTU protease inhibition | Pep-AMC fluorescence | inhibition, % at 11.5 µM | hit rate 0.55% among 370,000 | AID 651958; in the data active = inhibition above about 30%; also: 0% = vehicle wells with enzyme and 100% = no enzyme wells
BH1578 lux ind = inducers of Vibrio cholerae quorum light production without autoinducers; V. cholerae BH1578 lux reporter, luminescence, 6 h; AID 588436; hit rate 0.16% among 350,000; activation, % at 18.7 µM; in the data active = activation mostly above about 9.7%, no sharp cut-off
PrPC TRFRET cf = cell surface PrPC inhibition, TR-FRET confirmation; shares compounds with PrPC TRFRET; cell surface PrPC level; inhibition, % at 13.8 µM; hit rate 65% among 1,500; AID 743200; in the data active = inhibition above about 25%
LD9 cytotox = counter-screen for PrPc inhibitors: cytotoxicity in LD9 cells. AID 743201. hit rate 29% among 1,500. shares compounds with PrPC TRFRET. luminescence viability. inhibition, % at 13.8 µM; in the data active = inhibition above about 9.5%
* marks the source's active call; other numbers are inactive results; i = inactive; . = not tested or not shown.

SMILES	PrPC TRFRET	SSB-PriA inh	TcdB GH inh	VHR inh abs	CCHF vOTU inh	BH1578 lux ind	PrPC TRFRET cf	LD9 cytotox
CCOC(=O)CNC(=O)CSc1nc2c(C)cccc2cc1CC	71.3*	-1.5	-0.3	22.5	5.0	-0.5	107.4*	-2.1
CO[C@H]([C@H](C)/C=C/N(C)C=O)[C@@H](C)C(=O)CC[C@H](C)[C@H](O)[C@H](C)[C@H]1OC(=O)/C=C/C(C)=C/[C@H](O)[C@H](OC)C[C@@H]2C=CC[C@@H](C[C@H](OC)[C@@H](CO)[C@@H](OC)C[C@@H](OC)[C@@H]1C)O2	37.5*	.	.	.	.	.	31.8*	23.4*
COc1ccc(-c2nc3ccc(Br)cn3c2Cc2cccc(F)c2)cc1OC	35.6*	.	2.0	.	3.1	.	65.2*	-7.6
Cc1cc2cc(CNC(=O)c3cccs3)ccc2n1C	35.4*	17.2	1.7	24.2	3.9	2.0	17.4	2.6
C=CCOc1ccc(CNc2ccc3[nH]c(=O)[nH]c3c2)cc1OC	-9.5	-1.5	-1.0	10.3	-45.9	1.1	.	.
Cc1cccc(/C=N/NC(=O)c2c(-c3ccccc3)noc2C)c1O	25.9*	.	-1.1	18.5	0.9	-0.2	21.6	-5.5
CCc1cc2cccc(C)c2nc1SCC(=O)N1CCN(C(=O)c2ccco2)CC1	25.0*	-2.4	.	24.0	0.7	-0.5	59.2*	3.4
O=S(=O)(NCCOc1ccc2c(c1)OCO2)c1ccc2c(c1)CCCC2	.	16.0	.	.	.	.	.	.
CC(C)(C)N(Cc1ccccc1)C(=O)COC(=O)CNS(=O)(=O)c1ccc2ccccc2c1	-1.8	1.2	-1.2	.	6.2	-0.5	.	.
Cc1cc2cccc(C)c2nc1SCC(=O)NNC(=O)c1ccco1	55.2*	15.2	0.8	10.6	0.8	-0.2	65.0*	-5.1
COc1ccc(NC(=O)c2cc(-c3cc(Cl)ccc3OC)n[nH]2)c(OC)c1	28.4*	.	-7.6	.	19.7	0.4	19.1	1.4
Cc1n[nH]c(=S)c2nn(-c3cccc(Cl)c3)c(C)c12	36.1*	.	.	-14.5	-6.3	.	67.2*	-4.0
CCOCc1c(C(=O)Nc2ccc3nc(N4CCOCC4)sc3c2)oc2ccccc12	33.4*	-17.9	-5.0	.	14.9	6.2	15.7	6.4
CCC(C)C(NC(=O)CCCNC(=O)CCC(=O)OC1O[C@H]2OC3(C)CC[C@H]4[C@H](C)CCC(C1C)C24OO3)C(=O)O (some centres undefined)	27.8*	.	1.4	-28.6	0.8	0.6	31.0*	22.1*
CN(C(=O)COc1ccccc1C(=O)NCCOc1ccccc1)c1ccccc1	79.6*	-15.3	0.5	22.9	-1.1	3.7	82.7*	94.9*
Cc1cccc(Cn2nc(-c3ccc(Br)cc3)ccc2=O)c1	.	-8.0	.	.	.	.	.	.
O=c1[nH]c(-c2ccc(Cl)cc2)cs1	-8.9	-3.3	1.1	13.2	1.9	-0.5	.	.
O=C(O)CCC(=O)NNC(=O)COc1ccc2ccccc2c1Br	45.9*	-27.4	1.4	40.0	2.1	0.5	85.2*	-0.5
O=C(Nc1cnn([C@H]2CCOC2)c1)c1ccccc1Br	.	-6.0	.	.	.	.	.	.
CCC(C)NC(=O)CCC(=O)OC1O[C@H]2OC3(C)CC[C@H]4[C@H](C)CCC(C1C)C24OO3 (some centres undefined)	28.1*	0.8	0.1	18.9	6.0	i	30.8*	21.4*
CCC1(C)Cc2ccccc2-c2[nH]c(=S)[nH]c(=O)c21 (centres undefined)	89.8*	2.3	2.2	21.9	8.1	i	120.1*	-8.1
Cc1c(C(=O)NCC(c2cccc3ccccc23)N2CCOCC2)cccc1[N+](=O)[O-] (centres undefined)	.	2.0	.	.	.	.	.	.
O=C1OC2(CCCN(C(=O)c3nc4ccccc4s3)C2)c2ccccc21 (centres undefined)	.	4.0	.	.	.	.	.	.
CC(=O)Oc1ccc(-c2ccc(C(=O)Nc3cccc(S(=O)(=O)N4CCOCC4)c3)cc2)cc1	24.9*	-6.2	1.7	-2.0	-20.9	-0.3	23.3	5.1
O=C1Cc2cc(NS(=O)(=O)/C=C/c3ccccc3)ccc2N1	.	5.0	.	.	.	.	.	.
SMILES	PrPC TRFRET	SSB-PriA inh	TcdB GH inh	VHR inh abs	CCHF vOTU inh	BH1578 lux ind	PrPC TRFRET cf	LD9 cytotox
CCOC(=O)CC(=O)CSc1ncnc2c1oc1ccccc12	57.8*	-5.5	.	15.9	-8.0	.	19.2	-7.3
COc1ccc(/C=C\C(=O)NCc2ccc3c(c2)cc(C)n3C)cc1OC	81.4*	15.3	-0.5	-7.3	4.8	-1.6	58.6*	-8.9
CCc1ccc(NC(=O)C(C)Sc2nc(-c3ccco3)c(C#N)c(=O)[nH]2)cc1 (centres undefined)	27.9*	-2.4	0.6	-14.5	19.6	-0.2	16.4	-9.0
COc1ccc(C(=O)NCc2ccc3c(c2)cc(C)n3C)cc1OC	45.4*	-1.0	-0.3	6.0	10.2	-1.4	8.0	-1.2
Clc1cccc(Cc2c(-c3ccco3)nc3ccc(Br)cn23)c1	42.4*	.	-4.8	.	27.6	.	51.3*	-4.5
CCCCC[C@@H]1C=C(C(=O)O)[C@H](c2ccc(C)cc2)N1S(=O)(=O)c1ccc(C)cc1	8.9	3.0	-1.3	.	27.5	-0.7	.	.
NCCc1nc2ccc(F)cc2[nH]1	.	10.0	.	.	.	.	.	.
CO[C@H]([C@H](C)/C=C/N(C)C=O)[C@@H](C)C(=O)CC[C@H](C)[C@H](O)[C@H](C)[C@H]1OC(=O)/C=C/C(C)=C/C[C@H](O)C[C@@H]2C=CC[C@@H](C[C@H](OC)[C@@H](CO)[C@@H](OC)C[C@@H](OC)[C@@H]1C)O2	38.3*	.	.	.	.	.	34.2*	24.5*
COc1ccccc1-c1n[nH]c(=S)o1	47.6*	-6.0	.	9.7	22.3	i	47.9*	-1.1
CCOc1ccc(-c2csc(-n3nc(C)cc3NC(=O)C3CC3)n2)cc1	.	-4.0	.	.	.	.	.	.
O=C(CCC1CCCC1)N1CCN(S(=O)(=O)Cc2ccccc2)CC1	5.5	-13.3	.	2.8	-15.2	-2.9	.	.
Cc1ccc(-n2ncc(C(=O)NCC3CCN(C4CCCC4)C3)c2C2CCN(C(=O)OC(C)(C)C)CC2)cc1 (centres undefined)	-2.0	10.7	0.5	17.7	-7.3	-0.5	.	.
Cc1n[nH]c(=S)c2nn(-c3ccccc3F)c(C)c12	45.8*	-10.7	.	-19.1	8.2	i	67.8*	3.0
N#CCCSc1ncnc2c1oc1ccccc12	55.2*	-6.5	.	-12.4	6.8	i	46.9*	-5.3
C[C@@H]1CN([C@H](C)CO)C(=O)c2cccc(NC(=O)C3CC3)c2O[C@@H]1CN(C)S(=O)(=O)c1cccs1	.	.	-0.6	.	.	.	.	.
Cc1cc(C)c2nc(SCC(=O)NNC(=O)c3ccco3)c(C)cc2c1	43.5*	-7.9	0.9	40.0	9.4	0.1	44.7*	-2.1
Cc1cc(C)c(S(=O)(=O)NCc2ccncc2)c(C)c1	40.4*	1.6	.	6.4	5.3	-0.3	34.6*	5.9
O=C(N1CCOCC1)C12CCC3CC(CC(C3)C1)C2	-2.9	4.8	.	25.2	6.7	i	.	.

Bioassay records (PubChem BioAssay)
